Assay results as given in ChEMBL document CHEMBL3988442, “University of Dundee, Small-Polar-MMV Screening Library” (2021).
For part of these data: Potency and affinity values are given separately.

Key:
Design in all cases: scale not given: direction of the effect not stated beside the values
[1] = target: Protein translocase subunit SecA (Escherichia coli (strain K12)) (UniProt P10408); test: Assay to Identify E. coli SecA ATPase Inhibitors; type: functional; conditions: 30 µM
[2] = target: T1, Ubiquitin-activating enzyme e1, putative (Leishmania donovani (strain BPK282A1)) (UniProt E9BSI1); test: Leishmania donovani Ubiquitin Activating Enzyme (LdE1); type: functional; conditions: 30 µM
T1 sequence (whole entry): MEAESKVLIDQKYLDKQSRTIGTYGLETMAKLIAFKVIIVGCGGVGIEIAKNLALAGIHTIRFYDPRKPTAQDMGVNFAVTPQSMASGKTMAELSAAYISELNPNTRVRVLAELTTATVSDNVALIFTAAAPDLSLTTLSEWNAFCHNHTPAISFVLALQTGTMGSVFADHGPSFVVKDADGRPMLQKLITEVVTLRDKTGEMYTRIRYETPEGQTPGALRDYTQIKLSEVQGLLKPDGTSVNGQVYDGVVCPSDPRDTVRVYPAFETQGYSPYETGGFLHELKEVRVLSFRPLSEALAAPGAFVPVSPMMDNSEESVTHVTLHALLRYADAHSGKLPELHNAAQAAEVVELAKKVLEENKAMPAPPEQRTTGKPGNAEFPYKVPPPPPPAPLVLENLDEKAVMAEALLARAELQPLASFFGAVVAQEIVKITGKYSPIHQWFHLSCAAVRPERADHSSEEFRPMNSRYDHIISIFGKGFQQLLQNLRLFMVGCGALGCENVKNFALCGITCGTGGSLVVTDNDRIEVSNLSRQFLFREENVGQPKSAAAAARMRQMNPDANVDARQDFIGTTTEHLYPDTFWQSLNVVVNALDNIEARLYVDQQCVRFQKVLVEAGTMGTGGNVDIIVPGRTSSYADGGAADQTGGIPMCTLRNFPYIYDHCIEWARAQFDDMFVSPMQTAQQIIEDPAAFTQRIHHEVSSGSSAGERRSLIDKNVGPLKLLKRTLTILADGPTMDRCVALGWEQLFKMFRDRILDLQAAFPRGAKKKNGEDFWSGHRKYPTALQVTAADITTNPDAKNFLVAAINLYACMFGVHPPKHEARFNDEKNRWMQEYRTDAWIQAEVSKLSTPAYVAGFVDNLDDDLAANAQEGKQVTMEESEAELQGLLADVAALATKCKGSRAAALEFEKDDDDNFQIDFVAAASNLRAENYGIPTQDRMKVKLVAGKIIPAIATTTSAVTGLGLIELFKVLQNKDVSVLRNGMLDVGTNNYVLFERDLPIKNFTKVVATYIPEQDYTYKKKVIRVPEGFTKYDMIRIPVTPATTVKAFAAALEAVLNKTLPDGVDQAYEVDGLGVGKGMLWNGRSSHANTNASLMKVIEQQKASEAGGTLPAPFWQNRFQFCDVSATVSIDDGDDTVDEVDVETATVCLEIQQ

[3] = target: AMP-activated protein kinase, AMPK (Homo sapiens) (UniProt P54646+O43741+P54619+Q9UGJ0+Q9Y478+Q13131+Q9UGI9); test: AMP-dependent Kinase enzyme assay. An in vitro enzyme assay that detects ADP turnover that is directly proportional to AMPK activity. This uses naive AMPK that is activated during the assay with MK-8722; type: functional; conditions: 30 µM
[4] = target: Sialic acid-binding Ig-like lectin 9 (Homo sapiens) (UniProt Q9Y336); test: Hs-Siglec9 ALPHAscreen SOP 20170721; conditions: 10 µM
Sequence of Sialic acid-binding Ig-like lectin 9 (Homo sapiens) (Q9Y336 whole entry): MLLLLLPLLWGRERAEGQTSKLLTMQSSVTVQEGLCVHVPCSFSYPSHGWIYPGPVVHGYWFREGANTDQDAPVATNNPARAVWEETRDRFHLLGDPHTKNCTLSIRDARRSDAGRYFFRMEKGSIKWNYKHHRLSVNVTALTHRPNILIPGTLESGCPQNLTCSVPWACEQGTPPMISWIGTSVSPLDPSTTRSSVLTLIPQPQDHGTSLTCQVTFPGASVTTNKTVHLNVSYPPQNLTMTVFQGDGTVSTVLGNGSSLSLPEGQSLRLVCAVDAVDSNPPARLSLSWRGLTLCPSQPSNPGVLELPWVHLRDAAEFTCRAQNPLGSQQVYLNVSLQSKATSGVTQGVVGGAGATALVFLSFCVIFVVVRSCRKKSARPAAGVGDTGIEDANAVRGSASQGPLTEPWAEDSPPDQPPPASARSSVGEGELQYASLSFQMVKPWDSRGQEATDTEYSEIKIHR

Trypanosoma cruzi = test: Trypanosoma cruzi phosphomannomutase and mannose-1-phosphate guanylyltransferase assay; type: functional; conditions: 10 µM
[5] = target: T2, Arginase-2, mitochondrial (Homo sapiens) (UniProt P78540); test: in vitro enzyme assay to detect the production of urea directly proportional to the activity of Arginase II; type: functional; conditions: 33.3 µM; note: in the data most compounds retested in dose-response had high values
T2 sequence (whole entry): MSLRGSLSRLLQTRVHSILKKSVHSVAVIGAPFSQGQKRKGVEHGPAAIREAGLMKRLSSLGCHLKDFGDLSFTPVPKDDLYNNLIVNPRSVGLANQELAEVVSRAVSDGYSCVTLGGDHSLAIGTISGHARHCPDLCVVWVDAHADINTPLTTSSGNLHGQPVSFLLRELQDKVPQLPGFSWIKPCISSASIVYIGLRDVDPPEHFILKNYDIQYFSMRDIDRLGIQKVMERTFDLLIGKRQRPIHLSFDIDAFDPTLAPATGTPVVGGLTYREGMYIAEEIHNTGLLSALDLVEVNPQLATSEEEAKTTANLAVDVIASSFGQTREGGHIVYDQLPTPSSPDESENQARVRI

[6] = target: T3, Proteasome subunit beta (Trypanosoma cruzi) (UniProt O96673); test: Trypanosoma cruzi proteasome chymotrypsin-like activity (TcProtChymo) assay.; note: in the data most compounds retested in dose-response had high values; type: functional; conditions: 9.37 µM
T3 sequence (whole entry): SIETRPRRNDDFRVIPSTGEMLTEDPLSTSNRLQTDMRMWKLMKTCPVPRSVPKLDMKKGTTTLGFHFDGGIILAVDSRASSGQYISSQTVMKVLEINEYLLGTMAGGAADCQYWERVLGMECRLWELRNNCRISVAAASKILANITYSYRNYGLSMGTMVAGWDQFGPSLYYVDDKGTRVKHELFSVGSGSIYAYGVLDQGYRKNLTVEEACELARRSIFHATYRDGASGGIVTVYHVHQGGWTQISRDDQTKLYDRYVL

Homo sapiens = species: Homo sapiens; test: To identify inhibition of the IFN signalling (Jak-Stat) pathway via expression of an eGFP reporter gene under the control of an IFN-stimulated response element (ISRE) containing MxA promoter.; type: functional; conditions: 30 µM
[7] = target: T4, Tyrosyl-tRNA synthetase, putative (Trypanosoma cruzi (strain CL Brener)) (UniProt Q4DSP6); test: Trypanosoma cruzi tyrosyl tRNA synthetase (TcYRS) _High Tyrosine SOP; type: functional; conditions: 30 µM; note: in the data most compounds retested in dose-response had high values
T4 sequence (whole entry): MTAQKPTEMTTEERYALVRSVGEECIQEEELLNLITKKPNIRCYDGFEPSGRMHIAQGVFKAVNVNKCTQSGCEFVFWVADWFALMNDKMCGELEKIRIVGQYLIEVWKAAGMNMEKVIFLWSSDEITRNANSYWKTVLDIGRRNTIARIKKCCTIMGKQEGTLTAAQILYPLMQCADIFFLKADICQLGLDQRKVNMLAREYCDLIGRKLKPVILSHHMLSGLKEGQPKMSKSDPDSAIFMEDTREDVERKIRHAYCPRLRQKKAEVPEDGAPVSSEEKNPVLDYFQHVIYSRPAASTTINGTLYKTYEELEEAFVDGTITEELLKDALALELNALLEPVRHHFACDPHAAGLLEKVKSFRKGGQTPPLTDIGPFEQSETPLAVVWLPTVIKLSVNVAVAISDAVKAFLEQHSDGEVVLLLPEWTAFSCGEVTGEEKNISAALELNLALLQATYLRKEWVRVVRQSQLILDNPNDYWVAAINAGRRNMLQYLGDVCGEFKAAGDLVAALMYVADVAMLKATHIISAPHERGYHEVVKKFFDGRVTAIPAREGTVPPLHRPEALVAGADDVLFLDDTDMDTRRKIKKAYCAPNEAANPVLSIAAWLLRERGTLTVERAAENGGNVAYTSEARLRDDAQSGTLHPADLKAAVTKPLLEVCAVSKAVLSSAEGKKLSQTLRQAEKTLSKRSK

[8] = target: T4, Tyrosyl-tRNA synthetase, putative (Trypanosoma cruzi (strain CL Brener)); test: Trypanosoma cruzi tyrosyl tRNA synthetase (TcYRS) SOP; type: functional; conditions: 30 µM
[9] = target: Chromo domain-containing protein 1 (Saccharomyces cerevisiae (strain ATCC 204508 / S288c) (Baker's yeast)) (UniProt P32657); test: ScCHD-1 Enzyme Inhibition Assay; type: functional; conditions: 30 µM; note: in the data most compounds retested in dose-response had high values
Sequence of Chromo domain-containing protein 1 (Saccharomyces cerevisiae (strain ATCC 204508 / S288c) (Baker's yeast)) (P32657 whole entry, the tested form may be a part): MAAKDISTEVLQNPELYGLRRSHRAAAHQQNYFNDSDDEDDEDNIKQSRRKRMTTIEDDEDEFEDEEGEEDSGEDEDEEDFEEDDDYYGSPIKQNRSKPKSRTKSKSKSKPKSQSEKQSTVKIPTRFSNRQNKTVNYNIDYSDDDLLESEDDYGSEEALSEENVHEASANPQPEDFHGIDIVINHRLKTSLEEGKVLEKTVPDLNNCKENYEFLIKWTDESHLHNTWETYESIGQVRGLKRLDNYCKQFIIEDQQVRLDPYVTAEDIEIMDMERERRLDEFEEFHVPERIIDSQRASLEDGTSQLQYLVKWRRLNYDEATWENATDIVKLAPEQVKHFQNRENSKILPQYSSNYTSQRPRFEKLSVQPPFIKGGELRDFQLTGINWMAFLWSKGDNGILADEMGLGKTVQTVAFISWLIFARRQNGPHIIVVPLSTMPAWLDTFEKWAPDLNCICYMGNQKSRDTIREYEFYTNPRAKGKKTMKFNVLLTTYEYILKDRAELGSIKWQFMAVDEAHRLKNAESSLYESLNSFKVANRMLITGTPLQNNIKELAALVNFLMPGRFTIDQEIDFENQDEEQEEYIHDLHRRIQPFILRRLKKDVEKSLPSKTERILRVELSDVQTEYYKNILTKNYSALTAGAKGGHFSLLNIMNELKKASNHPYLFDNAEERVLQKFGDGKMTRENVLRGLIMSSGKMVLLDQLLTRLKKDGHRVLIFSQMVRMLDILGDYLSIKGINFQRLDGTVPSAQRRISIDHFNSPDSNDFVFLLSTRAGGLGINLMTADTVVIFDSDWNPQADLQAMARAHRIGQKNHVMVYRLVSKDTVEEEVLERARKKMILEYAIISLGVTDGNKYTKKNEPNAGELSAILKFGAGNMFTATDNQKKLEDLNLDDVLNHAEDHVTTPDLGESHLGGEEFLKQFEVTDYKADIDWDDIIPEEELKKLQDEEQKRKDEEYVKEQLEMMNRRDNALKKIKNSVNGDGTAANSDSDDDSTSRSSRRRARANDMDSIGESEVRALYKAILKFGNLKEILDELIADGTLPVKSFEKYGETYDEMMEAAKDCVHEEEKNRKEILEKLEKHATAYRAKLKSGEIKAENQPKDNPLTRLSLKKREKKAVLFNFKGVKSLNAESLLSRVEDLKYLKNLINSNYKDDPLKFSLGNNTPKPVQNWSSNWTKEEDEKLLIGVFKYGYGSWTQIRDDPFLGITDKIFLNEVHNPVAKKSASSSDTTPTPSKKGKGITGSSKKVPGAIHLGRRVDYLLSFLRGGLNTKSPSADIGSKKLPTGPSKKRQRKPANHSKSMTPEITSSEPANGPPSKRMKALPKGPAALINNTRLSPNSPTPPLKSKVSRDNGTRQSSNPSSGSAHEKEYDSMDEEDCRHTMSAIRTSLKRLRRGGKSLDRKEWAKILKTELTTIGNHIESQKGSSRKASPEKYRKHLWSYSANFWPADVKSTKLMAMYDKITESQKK

Sequence of Protein translocase subunit SecA (Escherichia coli (strain K12)) (P10408 whole entry): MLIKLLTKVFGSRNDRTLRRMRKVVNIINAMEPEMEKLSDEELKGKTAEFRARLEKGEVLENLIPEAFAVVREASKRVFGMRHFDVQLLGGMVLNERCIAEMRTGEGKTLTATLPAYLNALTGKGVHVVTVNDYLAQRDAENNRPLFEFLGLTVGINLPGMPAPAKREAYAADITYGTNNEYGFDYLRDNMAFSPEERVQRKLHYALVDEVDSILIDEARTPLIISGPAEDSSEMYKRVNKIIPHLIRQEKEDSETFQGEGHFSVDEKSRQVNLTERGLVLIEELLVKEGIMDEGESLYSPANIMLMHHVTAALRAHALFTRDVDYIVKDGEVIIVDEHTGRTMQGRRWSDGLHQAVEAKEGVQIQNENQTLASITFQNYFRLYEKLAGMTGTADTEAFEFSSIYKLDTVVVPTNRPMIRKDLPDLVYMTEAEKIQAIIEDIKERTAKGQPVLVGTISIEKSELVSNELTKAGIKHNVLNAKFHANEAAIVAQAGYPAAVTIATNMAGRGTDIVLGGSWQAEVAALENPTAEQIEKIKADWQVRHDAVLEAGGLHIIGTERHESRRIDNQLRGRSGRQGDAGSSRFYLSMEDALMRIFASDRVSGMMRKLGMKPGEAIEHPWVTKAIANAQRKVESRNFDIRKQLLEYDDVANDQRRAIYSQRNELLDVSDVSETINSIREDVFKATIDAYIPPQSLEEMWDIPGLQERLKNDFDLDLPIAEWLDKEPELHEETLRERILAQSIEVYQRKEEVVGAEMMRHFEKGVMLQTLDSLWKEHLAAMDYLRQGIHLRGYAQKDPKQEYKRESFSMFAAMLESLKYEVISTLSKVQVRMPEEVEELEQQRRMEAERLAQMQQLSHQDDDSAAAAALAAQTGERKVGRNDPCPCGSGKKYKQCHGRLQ

Row | Structure (SMILES) | Percent Effect [1] | Percent Effect [2] | Percent Effect [3] | Percent Effect [4] | Percent Effect (Trypanosoma cruzi) | Percent Effect [5] | Percent Effect [6] | Percent Effect (Homo sapiens) | Percent Effect [7] | Percent Effect [8] | Percent Effect [9]
1 | Cc1ccc(C(=O)Nc2cc(C(C)C)n[nH]2)cn1 | -6.49% | 5.2% | 97.8% | 4.24% | -5.06% | 3.56% | 10.3% | 75.7% | 3.88% | 9.76% | -5.01%
2 | Cc1nccn1C1CCCN(C(=O)c2ccc(N3CCCC3)nn2)C1 (stereo unspecified) | -4.79% | 10.5% | -5.31% | 8.97% | 1.59% | -0.719% | -4.65% | 2.56% | 4.43% | 11.1% | -6.5%
3 | CC(NC(=O)C1=NN(C)C(=O)CC1)c1ccc(F)cc1F (stereo unspecified) | -1.15% | 16.4% | 16.9% | 10.9% | 4.11% | -4.09% | 20.4% | 14.5% | 5.38% | 15% | -6.12%
4 | COC(=O)N1CCCN(C(=O)NCc2ccc(Cl)s2)CC1 | -1.83% | 16.5% | 4.69% | -2.7% | 0.308% | -4.09% | 12.9% | 19.3% | 7.29% | 15.2% | -27.7%
5 | NC(=O)C1CCN(C(=O)NCc2ccccc2Cn2cncn2)CC1 | -3.59% | 5.41% | 4.01% | 0.839% | -3.86% | 0% | 10.2% | 1.83% | 2.65% | 7.32% | -1.94%
6 | Cc1cnn(C2CCCN(C(=O)C3=NN(C)C(=O)CC3)C2)c1 (stereo unspecified) | -6.81% | 21.6% | -15.8% | 11.8% | 8.4% | 3.21% | 15.7% | 2.98% | 8.37% | 13.6% | -12.6%
